Results as given in PubChem BioAssay AID720504 (National Center for Advancing Translational Sciences (NCATS), 2013).
Screen size: about 360,000 compounds; about 10,000 (2.8%) were called active. Roughly 4% stayed inconclusive and do not appear here. The full list was thinned out, with actives kept by preference. A number with no mark means an inactive call. Calls follow the shape of the dose curve; as a rule, active = well fitted inhibition curve with a large enough effect; inconclusive = small, poorly fitted or top-dose-only effect; inactive = flat fitted curve, though single readings scatter.

Biological target: Serine/threonine-protein kinase PLK1 (Homo sapiens) (UniProt P53350)
Sequence (P53350 whole entry, looked up, the tested form may be a part): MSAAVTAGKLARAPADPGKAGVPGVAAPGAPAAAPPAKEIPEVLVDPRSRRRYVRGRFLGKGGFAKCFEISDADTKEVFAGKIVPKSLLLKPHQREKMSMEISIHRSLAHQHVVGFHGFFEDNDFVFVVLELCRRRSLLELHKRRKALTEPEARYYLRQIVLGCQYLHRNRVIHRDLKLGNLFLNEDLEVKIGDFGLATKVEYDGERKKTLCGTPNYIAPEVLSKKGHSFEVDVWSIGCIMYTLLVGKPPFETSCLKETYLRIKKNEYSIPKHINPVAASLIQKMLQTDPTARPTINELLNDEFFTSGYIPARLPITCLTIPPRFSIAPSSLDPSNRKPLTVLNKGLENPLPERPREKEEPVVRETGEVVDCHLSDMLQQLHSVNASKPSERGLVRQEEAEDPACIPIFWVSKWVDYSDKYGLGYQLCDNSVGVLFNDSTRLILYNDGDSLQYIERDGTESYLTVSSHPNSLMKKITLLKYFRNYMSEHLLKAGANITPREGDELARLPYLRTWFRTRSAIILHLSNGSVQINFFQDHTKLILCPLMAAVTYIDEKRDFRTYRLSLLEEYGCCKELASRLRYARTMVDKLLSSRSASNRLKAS
Assay: qHTS for Inhibitors of PLK1-PDB (polo-like kinase 1 - polo-box domain): Primary Screen; also: nearly all actives have a fitted effect of over 65% in size; as to max response, negative = inhibition: series mostly up to about 57 µM
Conditions: Plk1 PBD binding of FITC phosphopeptide, fluorescence polarization
% is scaled to controls: 0 for no effect and ±100 for the full control effect; potency is read from the fitted curve at half-maximal effect.

Point of comparison: `CC1(C(=O)NS(=O)(=O)c2cccc(OC(F)F)c2)CCN1C(=O)COc1ccc(Cl)cc1` (centres undefined), max response, negative = inhibition 3.32%. Against it:
- Cc1cc2nc(-c3ccc(F)cc3)c(Cc3ccsc3)n2c(C)c1Br — lower, -4.34%
- CCc1c(-c2ccc(F)cc2)ncn1Cc1cccc(-c2ccccc2)c1 — lower, -16%
- CCN(CC)CCN(C(=O)c1ccc2c(c1)CCCC2)c1nc2c(OC)cccc2s1 — lower, -2.72%
- COc1ccc(N(C)C(=O)CCS(=O)(=O)c2cccc3nsnc23)cc1 — lower, -20.6%
- CN1OC[C@@H]2CN(C(=O)c3ccc(-c4ccccc4)cc3)[C@H](c3ccc(-c4cccc(F)c4)cc3)C[C@@H]21 — lower, -8.48%
- CC1=C(C(=O)N2CCOCC2)CC(CC(=O)NCc2cccs2)C(=O)N1CCCN1CCCC1=O (centres undefined) — lower, -11.8%
- C=CCNC(=S)N1CCc2[nH]c3ccccc3c2C1 — lower, -8.32%
- O=C(CCCN1CCc2[nH]c3ccc(F)cc3c2C1)c1ccc(F)cc1 — lower, -6.15%
- CCc1nc2c(OCc3ccc(F)c(F)c3)cccn2c1N(C)C(=O)c1ccco1 — lower, 1.07%
- O=C(OCc1ccccc1)N1CCC2CC1c1ccc(-c3ccc4c(c3)OCO4)cc12 (centres undefined) — lower, 2.15%
- OC(c1ccc(Cl)c(F)c1)c1ncc(-c2ccccc2Cl)[nH]1 (centres undefined) — higher, 3.86%
- CCCCC(O)C1=C[N+](=O)CC=C1 (centres undefined) — lower, -14.2%
- CN(C)[C@@H]1C(=O)C(C(N)=O)=C(O)[C@@]2(O)C(=O)C3=C(O)c4c(O)ccc(Cl)c4[C@@H](O)[C@H]3C[C@@H]12 — lower, -16.8%
- O=C(COC(=O)c1cncc(Br)c1)Nc1ccc(S(=O)(=O)N2CCOCC2)cc1 — lower, -5.27%
- Nc1nc(Sc2ncccc2[N+](=O)[O-])n[nH]1 — higher, 4.21%
- O=[N+]([O-])c1ccccc1S(=O)(=O)Nc1cccc2cccnc12 — lower, -7.49%
- CC(C)Cn1cc(-c2cncc3nccn23)cn1 — lower, -13.4%
- O=C(Nc1ccc2c(c1)OCCO2)C1c2ccccc2OCC(=O)N1Cc1ccccn1 (centres undefined) — lower, -7.8%
- CCc1ccc(N(CC(=O)NCc2cccnc2)S(=O)(=O)c2ccccc2)cc1 — lower, -2.42%
- CCC(C(=O)NCc1ccc(OC)cc1)n1nc(C)n2c(cc3occc32)c1=O (centres undefined) — lower, -1.71%
- CC(=O)Nc1cccc(-c2ccnc3c2CC(C)(C(=O)NCc2ccco2)O3)c1 (centres undefined) — lower, -8.18%
- CCOC(=O)c1cccc(NC(=O)CN(c2ccc(C)cc2)S(=O)(=O)c2c(C)noc2C)c1 — lower, -3.68%
- COc1ccc(N(CC(=O)Nc2cc(OC)ccc2OC)S(=O)(=O)c2c(C)noc2C)cc1 — lower, 2.36%
- CC(=O)Nc1cc(-c2ccccc2F)cn2c(-c3cccc(C(F)(F)F)c3)cnc12 — lower, -1.88%
- CC(C)N(C(=O)CN1CCN(S(=O)(=O)c2ccc(Br)s2)CC1)C(C)C — lower, 1%
- Cc1ccc(S(=O)(=O)N2CCN(CC(=O)N/N=C/c3ccc(Br)s3)CC2)cc1 — lower, -1.96%
- CCCCc1c(-c2ccc(Cl)cc2)ncn1CCc1ccccc1OC — higher, 5.05%
- COc1ccc(-c2ccc(CN3C(CC(C)C)C(=O)N(Cc4cn(CC5CCCCC5)nn4)CCS3(=O)=O)cc2)cn1 (centres undefined) — lower, -1.42%
- COc1ccc(NC(=O)CN(C)C(=O)c2cc(C)oc2C)cc1 — lower, 1.78%
- CCCCn1nnnc1C(c1cc2ccccc2o1)N(C)Cc1ccc(Cl)c(Cl)c1 (centres undefined) — higher, 5.97%
- COC(=O)c1c(C)c(C)nc(N)c1C#N — lower, -3.28%
- Cc1nc(Cl)c(C#N)c2c1CCCC2 — lower, -17.7%
- O=C(Nc1ccc(F)cc1)Nc1nnc([C@H]2C[C@H](O)[C@@H](CO)O2)s1 — higher, 3.58%
- COC(=O)C[C@H]1C=C[C@H](NC(=O)c2ccc(F)cc2)[C@@H](CO)O1 — lower, -25.2%
- CC1(C)CN(Cc2cccnc2)C(=O)[C@H]1CC(=O)Nc1ccc(Br)cc1 — lower, 2.66%
- Cc1ccccc1CC1(CO)CCCN(C(=O)c2cc(-c3ccccc3)no2)C1 (centres undefined) — lower, -5.7%
- Cc1noc(C)c1CCC(=O)N1CCCC(CO)(Cc2ccccc2)C1 (centres undefined) — lower, -15.4%
- O=C(NCCc1cccc(F)c1)C1CC(O)CN1C(=O)Nc1ccccc1 (centres undefined) — lower, -1.53%
- CCCCN1C(=O)C(CC(=O)NCc2cccs2)CC(C(=O)N2CCOCC2)=C1C (centres undefined) — higher, 5.78%
- CC(C)(C)C(=O)c1c(N)[nH]c(C(=O)c2ccccc2)c1-c1ccc(F)cc1 — lower, 2.51%
- CN(C)c1cc(-c2ccc(F)cc2)oc(=O)c1Cl — lower, -4.6%
- O=c1oc2ccccc2cc1-c1cn(-c2ccccc2)c(=S)[nH]1 — lower, -16.2%
- CS(=O)(=O)/C(C#N)=C/c1cccn1S(=O)(=O)c1ccc([N+](=O)[O-])cc1 — lower, -19.8%
- Cc1cc(C)c(C#N)c(SCc2ccc3c(c2)OCO3)n1 — lower, -1.63%
- Cc1snc(SCc2c(F)cccc2Cl)c1C#N — lower, -3.96%
- CC(=O)c1ccc(-c2cnc3c(NC=O)cc(-c4cccc(NS(C)(=O)=O)c4)cn23)cc1 — lower, 2.12%
- COC(=O)C[C@@H]1C=C[C@@H](NC(=O)c2cccnc2)[C@@H](CO)O1 — lower, -16.8%
- CCCCN(C(C)=O)c1ccc2c(c1)C1CC2CCN1Cc1ccccc1 (centres undefined) — lower, -11%
- CCCCn1nnnc1C1(C)CCC(=O)N1Cc1ccc(OC)c(OC)c1 (centres undefined) — lower, -1.18%
- COc1ccc(COC[C@H](CC(C)C)N2CCN(C(=O)c3cccc(C(F)(F)F)c3)CCC2=O)cc1 — lower, -20.7%
- O=C(/C=C/c1ccccc1Cl)Nc1ccc(S(=O)(=O)Nc2ncccn2)cc1 — lower, -7.83%
- NS(=O)(=O)c1ccc(NC(=O)/C=C/c2ccccc2Cl)cc1 — lower, 2.86%
- COCOc1cccc(CN2CCC(C)(Oc3ccc(SC)cc3)C2)c1 (centres undefined) — lower, -0.463%
- O=C(c1cc(S(=O)(=O)N2CCOCC2)ccc1Cl)N1CCOCC1 — lower, -9.46%
- O=C(Nc1cc(S(=O)(=O)N2CCOCC2)ccc1Cl)c1cc(=O)c2ccccc2o1 — lower, 1.44%
- OC[C@@H]1CN(Cc2cccs2)C[C@H](n2cnc3c(Nc4ccccc4)ncnc32)O1 — lower, -1.6%
- COc1ccccc1CNc1nc(Nc2ccccc2Cl)c2sccc2n1 — higher, 5.05%
- COc1ccc(S(=O)(=O)N[C@@H]2C=C[C@@H](CC(=O)N3CCc4ccccc4C3)O[C@@H]2CO)cc1 — lower, -0.456%
- CN(C)c1ccnc(Nc2ccc(F)cc2)c1C#N — lower, -0.535%
- O=C(Nc1ccncc1)Nc1ccc(F)cc1 — lower, 2.49%
- Cc1ccc(NC(=O)c2ccco2)cc1 — lower, -4.07%
- CCOC(=O)[C@]12CCCC=C1N(Cc1ccc(Cl)cc1Cl)C(=O)[C@H](CC(=O)N1CCCCC1)C2 — lower, -4.73%
- CNC(=O)C[C@H]1C(=O)N(c2ccc(OC)cc2)C[C@@H]1Cc1ccccc1 — lower, -11.8%
- Cc1cccc(NC(=O)CSC(N)=O)c1C — lower, -17.1%
- Cc1ccccc1NC(=O)CCOc1ccccc1 — lower, -11.8%
- CC1(C(=O)Nc2ccc3c(c2)OCCO3)CSCC(=O)N1CCOc1ccccc1 (centres undefined) — lower, 0.116%
- OCCC#Cc1ccc(N2C(c3ccsc3)=Cc3ccc(F)cc3C2c2c[nH]c3ccccc23)cc1 (centres undefined) — lower, -1.41%
- COc1cccc(N2CCN(c3ccc4nnc(CCC(=O)N5CCN(C)CC5)n4n3)CC2)c1 — lower, -2.01%
- CCOC(=O)c1cccc(NC(=O)CCc2nnc3ccc(N4CCOCC4)nn23)c1 — lower, 2.15%
- CC(C)CCOc1ccc(C(=O)Nc2cc(S(=O)(=O)N3CCOCC3)ccc2N2CCOCC2)cc1 — lower, -15.2%

With `COc1cccc2sc(N(CCCN(C)C)C(=O)CCS(=O)(=O)c3ccccc3)nc12` the Potency was 10.6 µM (active).
In the case of `CCCC(=O)N1CCc2[nH]c3ccccc3c2C1`, the Potency is reported as 26.7 µM (active).
With `C=C1c2c(Cl)ccc(O)c2C(O)=C2C(=O)[C@]3(O)C(O)=C(C(N)=O)C(=O)[C@@H](N(C)C)[C@@H]3[C@@H](O)C12` (some centres undefined) the Potency was 23.8 µM (active).
In the case of `O=[N+]([O-])c1cccc2ncccc12`, the Potency is reported as 3.77 µM (active).
`CCC(C(=O)NCc1cccnc1)n1nc(C)c2sc3ccccc3c2c1=O` (centres undefined) was tested, and the Potency was 26.7 µM (active).
`CCOc1ccc(N(CC(=O)OC)S(=O)(=O)c2c(C)noc2C)cc1` was tested, and the Potency was 26.7 µM (active).
With `Cc1cccc(NC(=O)CN2CCCN(S(=O)(=O)c3ccc(Br)s3)CC2)c1` the Potency was 21.2 µM (active).
`CNC(=O)Nc1cc(C(C)(C)C)no1` was tested, and the Potency was 10.6 µM (active).
For `COCc1c(N)c(C)nc(Cl)c1C#N`, the Potency was 18.9 µM (active).
In the case of `COC(=O)CCC(=O)N1CCCC(CO)(Cc2ccccc2)C1` (centres undefined), the Potency is reported as 21.2 µM (active).
With `O=c1oc2cc(O)ccc2cc1-c1ccc(F)cc1` the Potency was 3.36 µM (active).
`Cc1ccc(CSc2nsc(C)c2C#N)cc1` was tested, and the Potency was 15 µM (active).
For `CC(=O)NS(=O)(=O)c1ccc(NC(=O)/C=C/c2ccccc2Cl)cc1`, the Potency was 29.9 µM (active).
`O=[N+]([O-])c1cc(Cl)cc(/C=N/NC(=S)Nc2cc(S(=O)(=O)N3CCOCC3)ccc2Cl)c1O` was tested, and the Potency was 10.6 µM (active).
With `COCCOC(=O)c1sc(=S)n(CCOC)c1N` the Potency was 23.8 µM (active).
In the case of `Fc1ccc(Nc2nnns2)cc1`, the Potency is reported as 13.4 µM (active).
For `Cc1ccccc1NC(=O)CSC(=O)c1ccccc1`, the Potency was 10.6 µM (active).
For `COc1cccc(NC(=O)CCc2nnc3ccc(N4CCC(C)CC4)nn23)c1`, the Potency was 26.7 µM (active).
